Screening results: PubChem, National Center for Advancing Translational Sciences (NCATS)
Most compounds without a hit are left out; they make up all but 1.9% or so of the library.
Integrin act MD: activates integrin-mediated alleviation for muscular dystrophy | alpha7betagal myoblasts, beta-gal FDG fluorescence, 48 h | Potency, µM (highest dose often 38.3 µM), for the others: top-dose activation, hits mostly activators | 0.064% of 350,000 active;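 also: potency is read from the fitted curve at half-maximal effect; 100% = response of the positive control SU9516; nearly all actives have a fitted effect of over 60% in size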
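alpha7betagal+/- myoblasts (passage 13, 250/well) treated 48 h at 37C with compounds at 1:260 dilution of DMSO stock. Lysed, then beta-galactosidase activity read as FDG fluorescence (ex 480/em 540) after 30 min, with pre-read for autofluorescence.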
USP2a block: inhibitors of human ubiquitin-specific protease USP2a | USP2 core, Ub-CHOP2 coupled fluorogenic reporter, 485/531 | Potency, µM (titrated, usually from 38.3 µM), inactives show at the top dose activity change, negative = inhibition, actives largely listed as inhibitors | 0.01% of 330,000 active | AID 463254;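 also: potency is read from the fitted curve at half-maximal effect; plate controls were DMSO wells for no effect and full inhibition by NEM control for full effect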
Target sequence (O75604 whole entry, looked up): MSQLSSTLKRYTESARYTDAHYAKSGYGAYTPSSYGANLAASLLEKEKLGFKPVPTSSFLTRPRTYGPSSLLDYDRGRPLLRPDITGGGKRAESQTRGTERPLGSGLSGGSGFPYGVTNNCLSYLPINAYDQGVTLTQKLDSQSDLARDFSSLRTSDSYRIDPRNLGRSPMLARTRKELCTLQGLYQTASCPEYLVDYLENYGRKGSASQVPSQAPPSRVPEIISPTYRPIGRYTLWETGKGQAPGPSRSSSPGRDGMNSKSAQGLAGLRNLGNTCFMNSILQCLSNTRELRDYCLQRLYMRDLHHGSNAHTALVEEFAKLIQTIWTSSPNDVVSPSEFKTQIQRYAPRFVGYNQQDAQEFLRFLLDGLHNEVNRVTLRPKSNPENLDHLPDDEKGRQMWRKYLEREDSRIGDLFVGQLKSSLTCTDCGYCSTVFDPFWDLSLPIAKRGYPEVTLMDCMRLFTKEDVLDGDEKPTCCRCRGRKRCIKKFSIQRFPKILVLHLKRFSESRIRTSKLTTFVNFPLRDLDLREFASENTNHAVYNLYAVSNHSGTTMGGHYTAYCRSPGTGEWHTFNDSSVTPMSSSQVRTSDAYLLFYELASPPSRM
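Deubiquitinase activity read as fluorescence (485/531 nm) after Ub-CHOP2 cleavage activates the enterokinase reporter on its substrate; USP2 core 10nM, Ub-CHOP2 and substrate 25nM each, 30min compound preincubation then 60min RT; data normalized to NEM, curves fitted.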
PKM2 activator: PKM2 (human) enzyme activation; purified PKM2, Kinase-Glo ATP luminescence, activation; response scale: 0% is enzyme alone, no compound; Potency, µM (highest dose often 57.5 µM), for the others: at the top dose activation, hits mostly activators; 0.34% of 260,000 active; also: potency is read from the fitted curve at half-maximal effect; % is scaled to controls: 0 for no effect and ±100 for the full control effect; nearly all actives have a fitted effect of over 55% in size
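Kinase-Glo luminescence reports ATP generated from ADP (0.1 mM) and PEP (0.5 mM) by purified hPK-M2 after 1 h at room temperature, pH 7.2 imidazole buffer; intermediate enzyme activity allows detecting inhibitors and activators.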
Pin1 inhibitor: inhibitors of human Pin1; Q13526; Pin1 FP peptide displacement, HiFluor488, 10 min; Potency, µM (titrated, usually from 115 µM), for inactives: at the top dose activity, negative = inhibition, actives largely listed as inhibitors; 0.009% of 390,000 active; active = well fitted inhibition curve with a large enough effect in the polarisation, with a control signal flat, not every such curve was filed as active; inconclusive = small, poorly fitted or top-dose-only effect, or effect the other way, or a change in a side signal; inactive = no such curve, though single readings can be large or run the other way; the % refers to the polarisation; also: potency is read from the fitted curve at half-maximal effect; % is scaled to controls: 0 for no effect and ±100 for the full control effect
Target sequence (Q13526 whole entry, looked up): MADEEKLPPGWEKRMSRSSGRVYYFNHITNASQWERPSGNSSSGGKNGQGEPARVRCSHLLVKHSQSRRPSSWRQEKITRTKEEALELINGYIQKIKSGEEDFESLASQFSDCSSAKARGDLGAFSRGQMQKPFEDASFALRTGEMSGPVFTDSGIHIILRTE
IL-2 act: IL-2 activation; IL-2 activation reporter assay, cell-based qHTS; stimulated with anti-CD3/CD4/CD28 beads; in transgenic mouse T cells; activation, % (series mostly up to about 46 µM); 0.065% of 360,000 active; in the data active = activation above about 50%; inconclusive = mostly about 30% to 49%; also: 0% is about no effect
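Readout: EGFP and DsRed signals by fluorescent plate cytometry. Unstimulated transgenic mouse T cells received compound 60 min before antibody-bead stimulation, then incubated 18 h at 37 degrees C.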
ClpP mod: qHTS Assay for Activators of ClpP | 1.9% of 340,000 active | Potency, µM (top dose mostly 57.5 µM), without a hit: at the top dose activity change, negative = active | purified B. subtilis ClpP, FRET peptide cleavage, 20 min; active = well fitted falling curve with a large enough effect; inconclusive = small, poorly fitted or top-dose-only effect; inactive = no such curve, though single readings can be large or run the other way; also: potency is read from the fitted curve at half-maximal effect; the source files actives as falling curves though it sought activators and does not explain the sign; nearly all actives have a fitted effect of over 65% in size
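Purified B. subtilis ClpP, 10 microg/mL final in Tris/HCl pH8 with KCl, BSA, glycerol and Tween-20, cleaved an Abz/nitrotyrosine-quenched decapeptide. Fluorescence (ex 320, em 430) was read at 0 and 20 min at room temperature. Delta was normalized to 5.8 microM ADEP and DMSO/no-enzyme controls.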
Starred values were filed as active, the others as inactive; ? = inconclusive; / = no result given; [ ] = another dose, or the depositor's remark. Unless noted, calls follow the shape of the dose curve; as a rule, active = well fitted curve in the direction sought with a large enough effect; inconclusive = small, poorly fitted or top-dose-only effect, or another doubt; inactive = no such curve, though single readings can be large; an effect the other way counts as inactive or inconclusive.

SMILES	Integrin act MD	USP2a block	PKM2 activator	Pin1 inhibitor	IL-2 act	ClpP mod
COc1c(Br)cc2c(C)c(C(=O)O)oc2c1Br	-12%	4%	-11%	9%	0	0%
Cc1cc(C)c(C#N)c(SCCS(=O)(=O)c2ccc(Cl)cc2)n1	-57%	6%	20µM*	24%	-3	/
CCn1c(SC(C)C(=O)Nc2ccc(C)cc2)nnc1-c1ccccc1 (stereo not given)	/	/	/	/	/	-1%
Cc1cccc(OC(C)C(=O)NCc2ccc(S(N)(=O)=O)cc2)c1 (stereo not given)	27%	2%	0%	4%	-3	3.2µM*
CSC(=NNC(=O)c1ccc(O)cc1)SC	4%	5%	-22%	1%	0	28µM*
COc1ccc[n+](CC(=O)c2ccc(F)cc2)c1	/	/	/	/	/	-1%
CC1(C)Cc2c(C#N)c(N3CCCC3)nc(-c3ccco3)c2CO1	/	1%	4%	/	/	/
CCOC(=O)C1=C(C)NC2=C(C(=O)C(C(=O)OCC)C(c3ccco3)C2)C1c1ccccc1C (stereo not given)	/	/	/	/	/	3%
Clc1ccc(-c2ccc(/C=N/Nc3cc(N4CCOCC4)nc(N4CCOCC4)n3)o2)cc1	-40%	2%	18%	18%	0	7.9µM*
C(=C\c1ccnc2ccccc12)/c1cc2c3c(c1)CCCN3CCC2	/	/	/	/	/	0%
Fc1ccc(Sc2nc(-c3ccccc3)nnc2C(F)(F)F)cc1	-11%	1%	3%	?	2	-1%
COc1cc(OC)cc(C2=Nn3c(nnc3-c3cccc(OC)c3)SC2)c1	/	/	/	36%	/	/
COCCNC(=O)CSc1ccc(-c2nc3ccccc3[nH]2)cn1	13%	0%	0%	4%	0	4%
CCc1ccc(NC(=O)C(=O)NCC2CCCO2)cc1 (stereo not given)	9%	0%	2%	5%	-1	-3%
CC(=O)NC(CCS(C)(=O)=O)C(=O)Nc1cc(Cl)ccc1Cl (stereo not given)	-6%	3%	-7%	-2%	0	-1%
OCC1OC(n2ccc3c(SCc4ccccc4)ncnc32)C(O)C1O (stereo not given)	-12%	/	/	-7%	-4	35µM*
COC(=O)c1ccc2ccn(CC(=O)NC3CCCCC3)c2c1	3%	-2%	-4%	4%	2	8.9µM*
Cc1ccc(NCC(O)Cn2cnc3c2c(=O)n(C)c(=O)n3C)cc1 (stereo not given)	11%	0%	4%	6%	0	28µM*
O=S(=O)(Nc1cccnc1)c1cccc2ccccc12	/	/	/	-8%	/	/
COc1ccc(-c2c(-c3cc(OC)cc(OC)c3)sc3ccc(OC)cc23)cc1	15%	5%	/	-3%	1	18µM*
O=C1C=CC(=O)N1c1ccc(Sc2ccc([N+](=O)[O-])cc2)cc1	/	-1%	32µM*	/	/	/
COc1ccc(-c2nn3c(-c4cc(C)[nH]n4)nnc3s2)cc1	/	/	/	-1%	/	2%
COC(=O)c1[nH]c2ccc(C)cc2c1NC(=O)CN1CCC(C)CC1	16%	1%	1%	-1%	-1	28µM*
Cc1cc(C)c(C#N)c(N2CCN(c3ccccc3)CC2)n1	26%	-1%	/	-3%	-2	-16%
CCc1ccc(OCC(=O)O/N=C(\N)c2ccncc2)cc1	12%	-1%	-2%	3%	-3	0%
SMILES	Integrin act MD	USP2a block	PKM2 activator	Pin1 inhibitor	IL-2 act	ClpP mod
CCOc1ccc(NC(=O)CCN2CCN(S(=O)(=O)c3cc(Cl)ccc3OC)CC2)cc1	16%	0%	12%	-5%	2	28µM*
Cc1ccc(CN2CCCN(Cc3c(F)cccc3Cl)S2(=O)=O)cc1	1%	-4%	/	-2%	0	/
COc1ccc2cc(/C=N/NC(=O)c3ccc(CN(c4cccc(Cl)c4Cl)S(C)(=O)=O)cc3)c(Cl)nc2c1	-19%	0%	-4%	34%	2	18µM*
O=C(COc1coc(CN2CCc3ccccc3C2)cc1=O)N1CCOCC1	20%	1%	/	1%	2	28µM*
Cc1cc(NC(=O)Nc2ccc(Cl)cc2)no1	35%	0%	-4%	0%	-2	/
O=C(CSc1nc(C2CC2)nc2ccccc12)N1c2ccccc2Sc2ccccc21	-23%	2%	1%	25%	-1	13µM*
CCOC(=O)c1ccc(-c2ccc(/C=N/NC(=O)CN(c3ccccc3Br)S(C)(=O)=O)o2)cc1	-45%	0%	?	32%	0	18µM*
O=C(O)c1cc(Cl)c2ccccc2c1O	14%	-2%	-36%	-1%	-1	28µM*
Cc1cc(=O)n2c3ccccc3n(CC(O)CN3CCCCC3)c2c1C#N (stereo not given)	0%	2%	-3%	1%	0	28µM*
COc1ccc(CC(NC(C)=O)C(=O)NC2CCN(c3nc(C)cc(C)c3C#N)CC2)c(OC)c1 (stereo not given)	-4%	?	-2%	17%	0	13µM*
O=C(OCC#CCSc1nnc(-c2cccc3ccccc23)o1)c1ccncc1	/	/	/	0%	/	/
CCCCCCc1cc2cc(-c3nnc(-c4ccccc4O)o3)c(=O)oc2cc1O	-36%	24%	-3%	?	0	0%
CCc1nnc(NC(=O)[C@@H]2CCCN2C(=O)c2cccs2)s1	/	/	/	-1%	/	0%
COC(=O)c1ccccc1NC(=O)N1CCCC1	-11%[7.66 µM]	0%	-4%	-2%	-1	16µM*
c1coc(CNc2ncnc3c2nc2n3CCCC2)c1	/	/	/	/	/	-2%
COc1ccc(-c2cnc3n2CCCCC3)cc1	-6%	1%	-1%	-1%	0	-1%
Cc1ccc(-c2cnc(N3CCC(C(N)=O)CC3)s2)cc1	/	/	/	6%	/	/
CCN(CC)c1ccc(/C=N/NC(=O)Cc2cccs2)cc1	25%	-1%	-2%	2%	-2	28µM*
C=C[C@@H]1c2cc(C)ccc2N(S(=O)(=O)c2ccc(C)cc2)[C@H](c2ccc(C(C)(F)F)cc2)C1(C#N)C#N	/	/	/	/	/	0%
Cc1ccc(OCCC(=O)OCC(=O)NNC(=O)c2ccccc2)cc1	21%	-1%	/	0%	0	25µM*
O=C(Cn1ccc(C(F)(F)F)n1)NNC(=O)c1cccnc1	16%	3%	-2%	-1%	-3	1%
O=C(C[n+]1csc2ccccc21)c1cccc([N+](=O)[O-])c1	/	/	/	/	/	-4%
CCCCN1CC(C(=O)NCc2ccc(C)cc2)CC1=O (stereo not given)	2%	5%	-3%	-6%	-1	20µM*
CCOC(=O)N1CCN(C(=O)c2cccn3c(=O)c4sccc4nc23)CC1	4%	-1%	-1%	2%	3	25µM*
